Reference: PubChem BioAssay (NCI)
“And” between values parts separate entries of the source, which are not always exact repeats. Identical values can stand only once. About 83,000 compounds went through this panel and 20% of them were active in at least one assay; those are over-represented in the sample as a whole.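 The endpoint reported here, percent growth, reads 100 for growth as untreated, 0 for no net growth and -100 for all cells dead.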 The source made the active and inactive calls. Rule for the calls: active = growth percent below 10; inactive = the rest.

System: MDA-MB-468 breast
Assay: NCI-60 one-dose screen, 48 h (100 = growth as untreated, 0 = no growth, -100 = all killed)
Conditions: 10 µM unless noted

Row | Structure (SMILES) | growth
1 | CCCCCCCCn1cc(C2=C(c3coc4ccc(OC)cc34)C(=O)NC2=O)c2ccccc21 | 103% (inactive)
2 | Nc1[nH]n2cc(-c3ccccc3)nc2c1N=Nc1ccc(S(N)(=O)=O)cc1 | 32.6% (inactive)
3 | O=C(NO)c1ccc(-n2nc(-c3ccccc3)c3ccccc32)cc1 | 52.9% (inactive)
4 | NC(=O)c1cccc(-c2ccc(S(=O)(=O)Nc3ccc4c(c3)N(C(=O)C3CC3)CCC4)cc2)c1 | -4.85% (active)
5 | Oc1[nH]c2cc(Cl)ccc2c1/C=c1/ccc2c(c1)N=C(c1cc(F)cc(F)c1)N=2 | -19.6% (active)
6 | CCn1cc(-c2ccnc(NCCNS(=O)(=O)c3cccc4ccccc34)c2)c(-c2cccc(O)c2)n1 | 90.3% (inactive)
7 | O=C(O)c1ccccc1N=Cc1ccccc1 | 112% (inactive)
8 | CN(C)S(=O)(=O)c1ccc(-c2nc(C(Cl)Cl)nc3cc(-c4ccc(F)cc4)nn23)cc1 | -46.2% (active)
9 | O=S(Cc1ccccc1)/C(=C/NC(=S)Nc1ccccc1)c1ccccc1 (configuration not stated) | 108% (inactive)
10 | CC(=O)c1cccc(NS(=O)(=O)c2cccc(C(=O)Nc3ccc(Br)cc3)c2)c1 | 1.14% [25 µM] (active)
11 | CC(=O)Nc1ccc(S(=O)(=O)N/N=C\c2ccc(Cl)c(Cl)c2)cc1 | 100% (inactive)
12 | Nc1nc2c(ncn2[C@@H]2O[C@H](CS)[C@@H](O)[C@H]2O)c(=O)[nH]1 | 97.8% (inactive)
13 | O=C(O)c1ccccc1Cc1ccc(F)c2ccccc12 | 110% (inactive) and 102% (inactive)
14 | CC[Si](CC)(CC)OC1[C@@H](O[Si](CC)(CC)CC)[C@@H](CNC(=O)NC)O[C@H]1n1cnc2c(NC(=O)Nc3ccccc3)ncnc21 (some centres not stated) | 97.5% (inactive)
15 | CCN(CCO)CCCOc1ccc2c(Nc3cc(CC(=O)Nc4cccc(F)c4)[nH]n3)ncnc2c1 | 36.7% (inactive)
16 | O=C(Nc1cc(F)cc2cccnc12)c1cnc(N2CCNCC2)cn1 | -5.12% (active)
17 | c1ccc(Cn2cc3c(c2)-c2nc(Nc4ccccc4)ncc2CC3)cc1 | 115% [100 µM] (inactive)
18 | N/C(=N\N=C\c1cc2ccccc2[nH]1)N/N=C/c1cc2ccccc2[nH]1 | 107% (inactive)
19 | COc1ccc(-c2cn(Cc3cc4ccccc4s3)nn2)cc1OCCN1CCCCC1 | 63.8% (inactive)

Row | Structure (SMILES) | growth
20 | CCCC(=O)NC(c1cccnc1)c1cc(C(C)(C)C)c2cccnc2c1O (configuration not stated) | -20.4% (active)
21 | COC(=O)[C@H](Cc1cn(C)cn1)NC(=O)[C@H](CC(=O)OCc1ccccc1)NC(=O)Nc1cc(C(F)(F)F)cc(C(F)(F)F)c1 | -74.2% [100 µM] (active)
22 | Cc1ccc2nc(NC(=O)CSC(=S)N3CCN(Cc4ccccc4)CC3)sc2c1 | -76.4% (active)
23 | Cc1[nH]c(C2CC(c3ccc(C(F)(F)F)c(F)c3)=NN2c2ccccc2)c(C)c1C(=O)NCC(F)(F)F (configuration not stated) | 86.5% (inactive)
24 | O=C(Nc1cccnc1Nc1ccc(F)cc1)c1cn(Cc2cccc(Oc3ccccc3)c2)nn1 | 63.5% (inactive)
25 | CC1(C)S(=O)(=O)OCCOS1(=O)=O | 101% (inactive)
26 | COC(=O)c1cccc2c1N(C)c1c(cccc1C(=O)OC)CC2 | 124% (inactive)
27 | COc1cccc2c1C(=O)c1c(O)c3c(c(O)c1C2=O)C[C@@](O)(/C(C)=N/NC(=O)c1ccc(Cl)cc1)C[C@@H]3OC1CC(N)C(O)C(C)O1 (some centres not stated) | -65.1% (active)
28 | COc1cc2oc(-c3cccc(C(=O)Nc4ccc5c(c4)OCO5)c3)cc(=O)c2c(O)c1OC | 54.6% (inactive)
29 | COC(=O)Nc1nc2ccc(C(=O)c3ccc(F)cc3)cc2[nH]1 | 25.9% (inactive)
30 | CSc1ccc(-c2ccccc(=O)c2O)cc1 | 11.5% (inactive)
31 | COc1nc2c(c(=O)n1C)N=C1c3ccccc3C(=O)C1C(c1ccccc1)N2 (configuration not stated) | 82.5% (inactive)
32 | CC(=O)c1c(Nc2ccc(F)c(F)c2F)[nH]c2c(F)cc(F)cc2c1=O | -21.9% (active)
33 | CCOC(=O)c1ccc(N/C=C/C(=O)c2ccccc2)cc1 | 98.9% (inactive)
34 | O=S(=O)(NCCCNc1nccc(-c2c(-c3ccc(F)c(O)c3)nc3sccn23)n1)c1ccc(F)cc1 | -0.153% (active)
35 | OC(c1ccccc1)C(NC(Cc1ccccc1)c1ccccc1)c1ccccc1 (configuration not stated) | 89.3% (inactive)
36 | Cc1cc(=O)n(Nc2ccccc2)c(O)c1C#N | 108% (inactive)
37 | COc1ccc(N(Cc2cc(OC)c(OC)c(OC)c2)C2OC(=O)c3ccccc32)cc1 (configuration not stated) | 24.2% (inactive)
